Test results from article PMC10668032, “Altered binding affinity of SIX1-Q177R correlates with enhanced WNT5A and WNT pathway effector expression in Wilms tumor”.
In all, about 33,000 sequences were measured (“e-score”: median about -0.05, highest 2% from about 0.38 on). The sample holds the highest values, similar sequences and a random draw of the others, so the mix is not that of the screen.

What follows are sequences tested against T1, SIX1-Q177R homeodomain (human, UniProt Q15475 108-198, Q177R) (assay: universal protein binding microarray; Universal all-10-mer PBM (8x60K, AMADID 030236), 300 nM GST-tagged protein, Alexa Fluor 488 anti-GST; buffer, salt, pH and temperature not stated (as in Berger); high values mean tight binding). Settings: protein: ivt; tags: N-terminal GST; dsDNA, one strand shown.
T1 sequence: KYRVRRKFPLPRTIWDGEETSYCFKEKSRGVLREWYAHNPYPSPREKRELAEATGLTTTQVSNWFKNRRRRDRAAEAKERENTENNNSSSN
In short: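 After in vitro transcription/translation, GST-tagged homeodomains were quantified against a recombinant GST standard curve by anti-GST western blot. They were then placed in duplicate at 300 nM final concentration on universal 'all 10-mer' protein binding microarrays of 8×60K format.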
In the case of AACACTAC, the binding signal is reported as 0.381 ± 0.0184 E-score.
With ACCCTGTA the binding signal was 0.153 ± 0.0186 E-score.
GTGTCGGA was tested, and the binding signal was 0.454 ± 0.0132 E-score.
In the case of ATCCGAGG, the binding signal is reported as 0.1653 ± 0.000757 E-score.
AGAGTGTA gave a binding signal of 0.424 ± 0.0108 E-score.
ACCCTGGA was tested, and the binding signal was 0.168 ± 0.028 E-score.
ACAACACG gave a binding signal of 0.358 ± 0.0104 E-score.
Sequence CTGGTATC has a binding signal of 0.274 ± 0.0156 E-score.
ACCCCCCT gave a binding signal of 0.302 ± 0.0219 E-score.
Work on TGTTATAA yielded a binding signal of 0.267 ± 0.015 E-score.
In the case of GTACACAA, the binding signal is reported as 0.308 ± 0.0492 E-score.
With GGAGTACA the binding signal was 0.246 ± 0.013 E-score.
CACCTTAC showed a binding signal of 0.248 ± 0.036 E-score.
For CGATACAC, the binding signal was 0.402 ± 0.0188 E-score.
ACACTGTG showed a binding signal of 0.381 ± 0.0114 E-score.
Sequence AACCCACC has a binding signal of 0.194 ± 0.0122 E-score.
CACCAGTC showed a binding signal of 0.2944 ± 0.00254 E-score.
CCCTGTCC gave a binding signal of 0.152 ± 0.0156 E-score.
Work on AGCACCTC yielded a binding signal of 0.178 ± 0.00186 E-score.
With CACTGGAA the binding signal was 0.152 ± 0.024 E-score.
AGGTGTAG was tested, and the binding signal was 0.473 ± 0.00747 E-score.
GCACCGTA gave a binding signal of 0.201 ± 0.0112 E-score.
Sequence CAAACACG has a binding signal of 0.32 ± 0.0109 E-score.
CCCCCAGG was tested, and the binding signal was 0.213 ± 0.0301 E-score.
ACAAGGGT gave a binding signal of 0.21 ± 0.00286 E-score.
ATGACCCC was tested, and the binding signal was 0.318 ± 0.0237 E-score.
In the case of AGTACACC, the binding signal is reported as 0.4815 ± 0.00102 E-score.
Work on CTGAGGTA yielded a binding signal of 0.185 ± 0.0187 E-score.
For CACGCTCA, the binding signal was 0.155 ± 0.038 E-score.
ATATGGTG showed a binding signal of 0.245 ± 0.0104 E-score.
Work on GAGTGTAC yielded a binding signal of 0.419 ± 0.00767 E-score.
With AGTGTGCC the binding signal was 0.159 ± 0.0249 E-score.
CTCGACCC showed a binding signal of 0.182 ± 0.0618 E-score.
Work on CCGCCCCA yielded a binding signal of 0.239 ± 0.0124 E-score.
In the case of CACGCGAC, the binding signal is reported as 0.26 ± 0.00798 E-score.
For GACGATAC, the binding signal was 0.205 ± 0.0214 E-score.
ACACTTCG was tested, and the binding signal was 0.327 ± 0.0333 E-score.
Sequence AGTACCCG has a binding signal of 0.154 ± 0.00938 E-score.
GGACACCA gave a binding signal of 0.4831 ± 0.00245 E-score.
AGGTGGTG was tested, and the binding signal was 0.287 ± 0.0143 E-score.
ATCCACAC showed a binding signal of 0.297 ± 0.0245 E-score.
Work on ACACTAGG yielded a binding signal of 0.381 ± 0.0153 E-score.
ACACCACA showed a binding signal of 0.485 ± 0.000106 E-score.
ACCCACAC was tested, and the binding signal was 0.348 ± 0.0152 E-score.
Work on ACACCAGG yielded a binding signal of 0.472 ± 0.00716 E-score.
With ACCCACGA the binding signal was 0.153 ± 0.0296 E-score.
ACTAGGTG was tested, and the binding signal was 0.218 ± 0.00902 E-score.
In the case of GGTGCCAA, the binding signal is reported as 0.187 ± 0.0523 E-score.
Work on GGTCCGTA yielded a binding signal of 0.189 ± 0.0444 E-score.
For CACCCCAG, the binding signal was 0.36 ± 0.0234 E-score.
CTAGTCAC gave a binding signal of 0.19 ± 0.0126 E-score.
For ACCCTAGA, the binding signal was 0.176 ± 0.00214 E-score.
ACATACAC showed a binding signal of 0.421 ± 0.012 E-score.
ACACCACT was tested, and the binding signal was 0.4835 ± 0.00239 E-score.
GGTGTGGA was tested, and the binding signal was 0.369 ± 0.0214 E-score.
For ACCCTTAG, the binding signal was 0.172 ± 0.00692 E-score.
CACCCATG was tested, and the binding signal was 0.34 ± 0.0139 E-score.
ACCCGCGT gave a binding signal of 0.229 ± 0.0104 E-score.
For ACACCCCC, the binding signal was 0.4871 ± 0.00117 E-score.
Work on CTACACTA yielded a binding signal of 0.401 ± 0.013 E-score.
For ACACTGAG, the binding signal was 0.354 ± 0.00682 E-score.
CGGGGTGA showed a binding signal of 0.166 ± 0.0603 E-score.
With ACGGGTGC the binding signal was 0.237 ± 0.00406 E-score.
Work on CTCAACAC yielded a binding signal of 0.393 ± 0.0141 E-score.
ACAGCACC showed a binding signal of 0.1838 ± 0.000898 E-score.
Sequence ATAACACG has a binding signal of 0.402 ± 0.0181 E-score.
Work on CCGTGTAA yielded a binding signal of 0.44 ± 0.0102 E-score.
Sequence CTCTTACA has a binding signal of 0.183 ± 0.018 E-score.
For CCCTGCAC, the binding signal was 0.178 ± 0.0222 E-score.
Sequence AAGACGTG has a binding signal of 0.166 ± 0.073 E-score.
GGATACCC was tested, and the binding signal was 0.403 ± 0.00919 E-score.
Work on AACACCAT yielded a binding signal of 0.457 ± 0.0053 E-score.
In the case of CTTCTACA, the binding signal is reported as 0.161 ± 0.0182 E-score.
Work on TGTCCACA yielded a binding signal of 0.205 ± 0.0326 E-score.
In the case of CAATACCC, the binding signal is reported as 0.218 ± 0.00416 E-score.
GTGTTAAC showed a binding signal of 0.415 ± 0.0316 E-score.
In the case of CCTATCAC, the binding signal is reported as 0.173 ± 0.0477 E-score.
For CAGTGTTC, the binding signal was 0.355 ± 0.0115 E-score.
ACTCGGCA gave a binding signal of 0.161 ± 0.0126 E-score.
In the case of CCACACGG, the binding signal is reported as 0.197 ± 0.0212 E-score.
Work on ACACCTAG yielded a binding signal of 0.4448 ± 0.00199 E-score.
With ACCCCTAA the binding signal was 0.183 ± 0.0117 E-score.
AACTCCGG showed a binding signal of 0.161 ± 0.0108 E-score.
For AATACACA, the binding signal was 0.188 ± 0.0145 E-score.
Sequence TAACACTA has a binding signal of 0.384 ± 0.0373 E-score.
ATAGTACA was tested, and the binding signal was 0.312 ± 0.0122 E-score.
GAGTGTAA showed a binding signal of 0.42 ± 0.0292 E-score.
In the case of GGGGTTAA, the binding signal is reported as 0.198 ± 0.00273 E-score.
With AGGGGTCC the binding signal was 0.178 ± 0.00987 E-score.
CTCGGACA was tested, and the binding signal was 0.171 ± 0.0363 E-score.
Work on CACGTGGA yielded a binding signal of 0.243 E-score.
With ACACTACG the binding signal was 0.388 ± 0.00491 E-score.
TCTCAACA gave a binding signal of 0.219 ± 0.0267 E-score.
AGGGTGCA was tested, and the binding signal was 0.265 ± 0.0337 E-score.
CTCCCCAA was tested, and the binding signal was 0.28 ± 0.0223 E-score.
Sequence TGCGAACA has a binding signal of 0.158 ± 0.012 E-score.
For ACGCGCAG, the binding signal was 0.175 ± 0.0335 E-score.
For AGTTTATC, the binding signal was 0.208 ± 0.0174 E-score.
With CTAACACC the binding signal was 0.478 ± 0.00653 E-score.
In the case of GATCCCGA, the binding signal is reported as 0.203 ± 0.0172 E-score.
In the case of CACTATCC, the binding signal is reported as 0.196 ± 0.0388 E-score.
For CACCTACA, the binding signal was 0.41 ± 0.00505 E-score.
Work on CCCCTAGC yielded a binding signal of 0.177 ± 0.00211 E-score.
In the case of AATAGTGT, the binding signal is reported as 0.355 ± 0.0289 E-score.
Work on AAACTACA yielded a binding signal of 0.184 ± 0.032 E-score.
Work on ACGTGTAG yielded a binding signal of 0.347 ± 0.0241 E-score.
For ACCAGGCA, the binding signal was 0.151 ± 0.0134 E-score.
CCGCACAC showed a binding signal of 0.303 ± 0.0285 E-score.
Sequence ACTAGGGA has a binding signal of 0.18 ± 0.018 E-score.
GGGATCGA was tested, and the binding signal was 0.257 ± 0.0548 E-score.
